Values joined by “and” are separate entries in the source; they are usually repeats but may differ in a detail not shown here. Equal values may be shown once. Measured potencies and affinities stand elsewhere.
Legend:
Staphylococcus aureus = conditions: Concentration 32 ug.mL-1, ASSAY_TEST Inhibition of Bacterial Growth, detection method Absorption (OD600), MEDIA CAMHB, plate type 384well, NBS, CORNING #3640, time 18 hr
Escherichia coli = conditions: Concentration 32 ug.mL-1, ASSAY_TEST Inhibition of Bacterial Growth, detection method Absorption (OD600), MEDIA CAMHB, plate type 384well, NBS, CORNING #3640, time 18 hr

Structure (SMILES) | Inhibition (Staphylococcus aureus) [%] | Inhibition (Escherichia coli) [%] | Inhibition (Staphylococcus aureus; 32 ug/mL) | Inhibition (Escherichia coli; 32 ug/mL)
Cc1ccc(C(O)SNNc2ncnc3c2c(C)nn3-c2ccccc2)cc1 (configuration not stated) | 5.38 | 11.97 | – | –
COc1ccccc1C1C(C#N)=C(N)Oc2ccc3ccccc3c21 (configuration not stated) | 38.4 | -7.08 | – | –
Cc1ccc(C2c3ccc4ccccc4c3Oc3nc4c(c(N)c32)CCCC4)cc1 (configuration not stated) | -4.73 | -12.25 | – | –
C#CCNc1nc(NCCCCC2CCN(Cc3ccccc3)CC2)c(C#N)cc1C#N | 5 | -12.03 | – | –
CCOc1nc(N)c(C#N)cc1C#N.Cl | -3.52 | -30.21 | – | –
CCOC(=O)c1cc(C#N)c(N)nc1C | 8.2 | -11.35 | – | –
COc1ccc(C2c3c(nc4c(c3N)CCCC4)Oc3ccc4ccccc4c32)c(OC)c1 (configuration not stated) | 15.3 | 3.89 | – | –
CCCCNNC(=O)c1cc2ccccc2[nH]1 | 0.71 | -2.05 | – | –
CC1=C(CO)C(c2ccc(C#N)cc2)C(C#N)=C(N)O1 (configuration not stated) | 9.52 | 17.18 | – | –
CC(C)(C)OC(=O)Nc1ncccc1Br | 38.27 | -5.45 | – | –
COC(=O)C1CCN(Cc2ccccc2)CC1 | 27.51 | 11.49 | – | –
CCOC(=O)C1=C(C)NC(N)=C(C#N)C1c1ccc([N+](=O)[O-])cc1 (configuration not stated) | 22.51 | -7.02 | – | –
CC1Cc2c(nc3c(c2N)CCCC3)NC1=O (configuration not stated) | 29.78 | -3.82 | – | –
O=C1NC(=O)C(=Cc2ccccc2)N1 | 16.19 | 11.12 | – | –
C#CCNc1nc(N)c(C#N)c(-c2ccccc2)c1C#N | 3.95 | 15.49 | – | –
Cc1ccc(C(O)SNNc2ncnc3c2cnn3-c2ccccc2)cc1 (configuration not stated) | 13.51 | 11.76 | – | –
CCOC(=O)C1=C(C)Oc2nc3c(c(N)c2C1c1ccc(O)c(OC)c1)CCC3 (configuration not stated) | -3.09 | -6.01 | – | –
Cc1ccc(C2C(C#N)=C(N)Oc3c2ccc2ccccc32)cc1 (configuration not stated) | -4.2 | -2.25 | – | –
COc1cc(C2c3c(nc4c(c3N)CCC4)Oc3ccc4ccccc4c32)ccc1O (configuration not stated) | 11.79 | 11.06 | – | –
Cc1ccc(CNNC(N)=O)cc1.Cl | 4.52 | 6.79 | – | –
CCC(CC)NNC(=O)c1c[nH]c2ccccc12.Cl | 4.35 | 0.83 | – | –
CC(C)(C)OC(=O)N[C@H]1CC[C@H](O)CC1 | 7.19 | -6.43 | – | –
C#CCN(C)Cc1cc2cc(OCCCCC3CCN(Cc4ccccc4)CC3)ccc2n1C | 38.42 | -8.55 | – | –
NNC(=O)c1c[nH]c2ccc(OCc3ccccc3)cc12 | 2.88 | 0.02 | – | –
Cl.ClCCCN1CCCCC1 | 19.47 | 17.01 | – | –
N#Cc1cc(C#N)c(NC2CCN(Cc3ccccc3)CC2)nc1N | – | – | 23.9% and 14.84% | -6.37% and -14.46%

Reference: ChEMBL document CHEMBL4513135, “CO-ADD screening of IQOG CSIS (Spain) compounds”
